Source: PubChem BioAssay
D1 antag = human D1 dopamine receptor antagonism | HEK293 TREx D1 cells, calcium flux, dopamine EC80; stronger effect = lower value | 360,000 compounds, 3.2% hits | P21728 | AID 504652 | activity change, negative = inhibition, % at 10 µM; in the data active means activity change below about -30%; further: on the % scale 0 is the no-effect control and ±100 the full control effect
Target sequence (P21728 whole entry, looked up): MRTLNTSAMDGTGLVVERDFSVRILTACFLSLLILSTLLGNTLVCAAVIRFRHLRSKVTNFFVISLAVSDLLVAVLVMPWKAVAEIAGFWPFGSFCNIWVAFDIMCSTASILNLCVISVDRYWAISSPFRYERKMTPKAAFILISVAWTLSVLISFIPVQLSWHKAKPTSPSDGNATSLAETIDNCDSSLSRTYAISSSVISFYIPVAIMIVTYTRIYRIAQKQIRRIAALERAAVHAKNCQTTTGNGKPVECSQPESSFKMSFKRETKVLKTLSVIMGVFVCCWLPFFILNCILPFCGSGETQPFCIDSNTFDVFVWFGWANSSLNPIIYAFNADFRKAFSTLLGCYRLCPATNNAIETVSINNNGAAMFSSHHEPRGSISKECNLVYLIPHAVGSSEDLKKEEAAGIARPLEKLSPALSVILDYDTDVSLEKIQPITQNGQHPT
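Kinetic fluorescence of a calcium dye serves as the read-out. D1-expressing Hek293 Trex cells, induced overnight at 30 C, are exposed to compound for 180 s before an EC80 dopamine addition, then read 180 s further.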
D1 potentiator = enhances dopamine response at the human D1 receptor; HEK293 TREx D1 cells, calcium flux, dopamine EC20 potentiation; potentiation, % at 10 µM; 360,000 compounds, 0.036% hits; AID 504651; in the data active means potentiation above about 30%; further: 0% is about no effect
D1 ag = agonists of human D1 dopamine receptor | P21728 | HEK293 T-REx D1 cells, calcium flux, agonist mode | activation, % at 2 µM | 360,000 compounds, 1% hits; in the data active means activation above about 30%; further: 0% is about no effect
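Inducible HEK293 T-REx D1 cells, force-coupled to calcium signalling, were plated at 4000 cells/well with tetracycline and held overnight at 30 C. After no-wash calcium dye loading, compound-evoked calcium rise over 180 s flagged agonists.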
DRD3 antagonist = blocks the human D3 dopamine receptor; 360,000 compounds, 2.5% hits; AID 652054; max response, negative = inhibition, %; P35462; D3R cells, DiscoveRx beta-arrestin luminescence, antagonist mode; stronger effect = lower value; in the data active means max response below about -50%; inconclusive means no clear call, values can overlap the other calls; further: on the % scale 0 is the no-effect control and ±100 the full control effect
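Cells expressing the human receptor were seeded at 1500 cells/well, incubated overnight at 37 degrees C in 5% CO2, then exposed to library compounds with dopamine controls for 90 minutes at 37 degrees C before luminescent detection.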
DRD3 agonist = agonists of human D3 dopamine receptor; P35462; max activation, %; AID 652048; D3R DiscoveRx beta-arrestin cells, luminescence, 90 min; 410,000 compounds, 0.58% hits; in the data active means max activation above about 30%; further: 0% is about no effect
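Agonist mode: compounds and dopamine controls were applied to plated cells for 90 min at 37 degrees C after an overnight attachment at 1500 cells/well. Luminescent read-out followed 30 - 60 minutes at room temperature with DiscoveRx detection reagent.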
The depositor's hits bear a star; ? = inconclusive; / = no result shown; ! = not active in a repeat. Hits are enriched below; roughly 6.1% of the tested compounds scored in any of these assays.

SMILES	D1 antag	D1 potentiator	D1 ag	DRD3 antagonist	DRD3 agonist
C#CCOCCOCCOCCNc1nc(N2CCN(C(=O)CCCCCCCCCCNC(=O)[C@H](CCCCN)n3cc(C)nn3)CC2)nc(N2CCN(C(=O)CCCCCCCCCCNC(=O)[C@H](CCCCN)n3cc(CCCC(=O)O)nn3)CC2)n1	14	-3	30*	26	6
CS(=O)(=O)c1nc(-c2ccc(F)cc2)cc(C(F)(F)F)n1	2	-1	1	-79*	-15
Cc1ccc(C2=NN(C(=O)CCCC(=O)O)C(c3ccco3)C2)cc1 (centres undefined)	-13	-3	74*	8	3
CCOC(=O)C1CCN(C(=O)C2CCN(S(=O)(=O)N3CCC4(CC3)OCCO4)CC2)CC1	9	0	0	7	5
CCCn1c(CN2CCN(C(=O)OCC)CC2)nc2c1c(=O)n(C)c(=O)n2C	-5	6	0	14	127*
CSc1nn(Cc2ccc(F)cc2)c(N(C(C)=O)C(C)=O)c1S(=O)(=O)c1ccccc1	-1	1	0	/	5
Nc1nc2c(s1)CCc1ccccc1-2	-10	9	2	2	4
CCC(Sc1ncnc2sc3c(c12)CCCC3)C(=O)OC(C)C (centres undefined)	6	4	2	/	-6
C=CCN(CC=C)C(=S)Nc1ccc2nsnc2c1	-23	-4	7	-4	0
COc1cccc(C2c3[nH]c4ccccc4c3CCN2Cc2cnc(C)s2)c1OC (centres undefined)	-43*	6	1	102	21
Cc1oc(C(C)(C)C)cc1C(=O)Nc1ccc2c(c1)OCO2	-32*	-9	1	0	-6
CCOc1ccc(NS(=O)(=O)c2ccc(C(=O)N3CCCCC3)cc2)cc1	-15	-9	50*	12	4
COc1ccccc1C1C(C#N)=C(N)Oc2c1oc(CO)cc2=O (centres undefined)	-7	-2	0	-25	3
COC(=O)c1ccc2c(c1)N(Cc1cc(C)ccc1C)C(=O)c1ccccc1S2=O (centres undefined)	2	-2	-1	/	/
CCOc1ccc(CN2CCN(S(=O)(=O)c3ccc(Cl)cc3)CC2)cc1	3	2	0	/	-10
COc1ccccc1N1CCN(Cc2c[nH]c3ccccc23)CC1	5	-3	12	-80*	-24
FC(F)(F)c1cccc(N2CCN(Cc3nnc(-c4ccc5c(c4)OCO5)o3)CC2)c1	-18	-3	10	/	-8
COc1ccccc1C(=O)NC(CCSC)C(=O)NCC(c1ccco1)N(C)C (centres undefined)	-1	4	1	-67*	-6
CCOc1ccc(S(=O)(=O)N2CCN=C2c2ccccc2)cc1	-9	0	1	-16	-4
CC(=O)c1ccc(OCC(O)CN2CC(C)OC(C)C2)cc1 (centres undefined)	7	6	0	-55*	-2
Cc1ccc(NC(=O)c2cc([N+](=O)[O-])ccc2NCc2cccnc2)cc1	-36*	-12	0	-4	0
Cc1nc(SC(C(N)=O)c2ccccc2)c(C#N)c(C)c1C (centres undefined)	1	-1	2	-2	5
COc1ccc(S(=O)(=O)NCCS(=O)(=O)N2CCN(c3ccccc3F)CC2)cc1	-38*	-1	8	/	-11
Cc1cc(N2CCN(C)CC2)nc2ccc(NC(=S)NCCCN3CCc4ccccc4C3)cc12	-7	-4	3	-84*	-20
CCC(C(=O)NC1CCCC1)N(C(=O)Cn1nnc(-c2ccc(C)o2)n1)c1cccc(OC)c1 (centres undefined)	2	-7	4	6	36*
SMILES	D1 antag	D1 potentiator	D1 ag	DRD3 antagonist	DRD3 agonist
CSc1ccc(CNC(=O)CCn2c(=O)c3cccn3c3ccc(F)cc32)cc1	-17	-1	2	/	-18
CCn1c(C)nnc1SCC(=O)Nc1cccc(Cl)c1	-43*	0	-4	2	1
CCC[C@@H](CN1CCC[C@H]1CN1C(N)=NC[C@H]1CC(C)C)N1C[C@@H](Cc2ccccc2)N(CCc2ccc(Cl)c(Cl)c2)C1=N	/	/	/	-29	-23
O=C(NC1CCCCC1)c1ccc(Cn2c(SCc3cccc(F)c3)nc3cccnc32)cc1	-65*	0	0	/	-11
Cc1cccn2c(=O)c3cc(C(=O)NCc4ccccc4Cl)sc3nc12	-1	1	0	/	5
COc1ccc(NC(=O)CN2CCN(c3nc(-c4cccc(OC)c4)cs3)CC2)cc1	-37*	-26	2	-9	4
N#CCOC(=O)[C@H](Cc1c[nH]c2ccccc12)NS(=O)(=O)c1ccc(Cl)cc1	-5	-2	14	-5	1
O=C1CCc2cc(OCCCCc3nnnn3C3CCCCC3)ccc2N1	-42*!	-3	8	21	12
Clc1ccc(SCCOCCN2CCCCCC2)cc1	-16	-7	6	-115*	-8
Cc1cc(C)n2nc(C(=O)OCC(=O)NCc3ccc(Cl)cc3)nc2n1	-33*	-6	-1	18	2
CC1(C)CC(=O)C(C=NCCN2CCNCC2)=C(O)C1	7	-5	1	-5	-1
COc1ccc(OC)c(CNC(=O)c2cnc(N(C)C)nc2)c1	8	0	-1	/	3
OC(COCC1COc2ccccc2O1)CN1CCc2ccccc2C1 (centres undefined)	-17	-10	33*	14	-1
CC(C)NC(=O)CC(=O)Nc1ccc2nc3n(c(=O)c2c1)CCCCC3	-10	2	1	/	5
COc1cccc(OCc2cc(C(=O)N3CCN(c4ccccc4OC)CC3)no2)c1	-3	-8	11	-63*	-19
CCOC(=O)Cc1csc(NC(=O)c2ccc(Cl)s2)n1	0	6	0	13	29
COc1ccccc1N1CCN(C(=O)CCc2c[nH]c3ccccc23)CC1	-38*	0	3	-6	-2
Cc1c(N=Cc2c(O)n(C)c(=O)c3ccccc23)c(=O)n(-c2ccccc2)n1C	9	-5	-1	42	33*
COc1cc(C)ccc1OCCOCCN(C)Cc1ccccc1	-6	-3	2	?	-8
O=c1nc(-c2ccccc2)c2cc(SC(F)F)ccc2[nH]1	13	0	0	3	36*
CCOc1ccc(NS(=O)(=O)c2ccc(C(=O)N3CC(C)OC(C)C3)cc2)cc1 (centres undefined)	-59*	-10	113*	24	0
CCN1CCN(CC(=O)N2N=C(c3cccs3)CC2c2ccc(OC)c(OC)c2)C(=O)C1=O (centres undefined)	8	-6	1	2	0
Cc1ccc(-n2nnnc2SCC(=O)NCCc2ccccc2)cc1C	-12	-3	3	/	4
CNC(=O)/C(C#N)=C\c1ccc(CNS(=O)(=O)c2ccccc2)o1	-17	-10	1	-26	-5
CC1O[C@@H](OCC2O[C@@H](Oc3cc(O)c4c(c3)OC(c3ccc(O)cc3)CC4=O)[C@H](O)[C@@H](O)[C@@H]2O)[C@H](O)[C@H](O)[C@H]1O (some centres undefined)	12	-5	3	-58*	-24
CCOC(=O)C1=C(N)Oc2c(oc(CO)cc2=O)C1c1c(F)cccc1Cl (centres undefined)	-64*	2	0	-4	2
Cc1ccccc1NC(=O)CSc1ccc(-c2ccco2)nn1	-71*	-9	4	-4	-3
